A selection: hits, their analogues and other compounds. The true share with any hit is near 1.6%.
KCNH2 3.1 block: blocks the human KCNH2 3.1 channel isoform | 340,000 compounds, 0.95% hits | U2OS KCNH2 3.1, thallium flux FluxOr; stronger effect = lower value | AID 720553 | activity change, % (tested at about 1.8 µM);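 active = maximum activity change below -70%; inconclusive = maximum activity change from -70% to -50%; inactive = maximum activity change above -50%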;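 also: thallium influx rate constant from kinetic fluorescence after stimulation buffer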
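Thallium flux via FluxOr fluorescence (Red40 quencher, 45 min loading) in U2OS cells virally expressing the KCNH2 3.1 isoform (1.77 x 10^8 /mL virus, overnight at 37 C). Rate constants from 2-min kinetic reads post-stimulation, normalised to positive and negative controls.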
Glioma ERSR ind: inducers of ER stress response in human glioma cells; U87-MG GRP78 promoter luciferase reporter, 16 h; Potency, µM, usual class: activators; 420,000 compounds, 0.02% hits; active = well fitted activation curve with a large enough effect; inconclusive = small, poorly fitted or top-dose-only effect; inactive = no such curve, though single readings can be large or run the other way; also: series mostly up to about 76 µM; nearly all actives have a fitted effect of over 35% in size
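Stably transfected U87-MG human glioma cells carrying a GRP78-based luminescent sensor were seeded at 1000 cells/well, pin-dosed with compounds and incubated 16 h. Luciferase reagent was then added, and end-point luminescence was read after 10 min at room temperature.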
hERG WT inh: blocks the wildtype human KCNH2 potassium channel; Q12809; 340,000 compounds, 0.37% hits; activity change, % at 1.84 µM; U2OS, BacMam KCNH2, thallium flux FluxOr; stronger effect = lower value;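 active = maximum activity change below -70%; inconclusive = maximum activity change between -70% and -50%; inactive = maximum activity change above -50%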
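U2OS cells were transduced with wild-type KCNH2 virus (2.03 x 10^8 / mL) for 4 h at room temperature, then cultured overnight at 37 C. Thallium flux was read with FluxOr dye. Rate constants were normalized to DMSO controls.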
gsp antag: antagonists of gsp mutant (McCune-Albright syndrome) | Potency, µM (series often up to 76.9 µM), usual class: inhibitors | gsp-mutant cells, cAMP HTRF, 30 min | 340,000 compounds, 0.4% hits; calls by dose curve; cell line not stated here;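 also: intracellular cAMP measured with PDE inhibitor Ro 20-1724 present during compound exposure; nearly all actives have a fitted effect of over 65% in size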
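G418-selected cells were plated in DMEM/10% FBS for 16-24 h at 37C, then treated with compounds plus the PDE inhibitor […] (300 uM solution added) for 30 min at 37C. Intracellular cAMP was measured by HTRF after 30 min lysis at room temperature.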
gsp agonist: agonists of gsp mutant (McCune-Albright syndrome); gsp mutant cells, cAMP HTRF, 30 min; Potency, µM (titrated, usually from 76.9 µM), most hits filed as activators; 340,000 compounds, 0.13% hits; active = well fitted activation curve with a large enough effect; inconclusive = small, poorly fitted or top-dose-only effect, or another doubt; inactive = no such curve, though single readings can be large or run the other way; cell line not stated here;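 also: phosphodiesterase inhibitor Ro 20-1724 added with compounds to block cAMP breakdown; nearly all actives have a fitted effect of over 60% in size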
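Cells stably selected in G418 were plated at 2000/well, grown 16-24 hr, then given compounds in DMSO with the PDE inhibitor […] (300 uM solution added) for 30 min at 37C; cAMP was read by HTRF.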
Akt phos inh: Akt phosphorylation inhibition; Neuro2A IGF-stimulated pAkt S473 HTRF, 20 min; stronger effect = lower value; 360,000 compounds, 0.32% hits; activity change, % for hits at 50 µM; in the data active = activity change below about -80%; inconclusive = mostly about -51% to -80%
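Neuro2A cells (4,500/well, DMEM with 0.5% FBS) were treated with compound at a single 50 µM final concentration, stimulated with 6 nM IGF for 20 min at 37 °C, and lysed. Phospho-Akt Ser473 was read by HTRF as 665/615 ratio ×10^4.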
Hits are given with their value; [ ] = dose if it differs, or a comment.

What do the screens show for `Cc1ccc(NC(=O)CCSc2nnc(-c3ccco3)o2)cc1`?
KCNH2 3.1 block: inactive; Glioma ERSR ind: inactive; hERG WT inh: inactive; gsp antag: inactive; gsp agonist: inactive; Akt phos inh: inactive

What do the screens show for `Nc1nc(CN2CCCCCC2)nc(Nc2ccccc2)n1`?
KCNH2 3.1 block: inactive; Glioma ERSR ind: inactive; hERG WT inh: inactive; gsp antag: inactive; gsp agonist: inconclusive; Akt phos inh: inactive

What do the screens show for `O=C(O[C@H]1CN2CCC1CC2)N1CCc2ccccc2[C@@H]1c1ccccc1`?
Glioma ERSR ind: inactive

What do the screens show for `Nc1nc(Cl)cc(N2CCC(c3cc(-c4ccc(Cl)cc4)n[nH]3)CC2)n1`?
KCNH2 3.1 block: -74.4; Glioma ERSR ind: inactive; hERG WT inh: inactive; gsp antag: inconclusive; gsp agonist: inactive; Akt phos inh: inactive

Results for Cc1cc(N2CCN(c3nc(-c4ccc([N+](=O)[O-])cc4)cs3)CC2)c2ccccc2n1 ?
KCNH2 3.1 block: -123.9; Glioma ERSR ind: inactive; hERG WT inh: -121.7; gsp antag: inactive; gsp agonist: inactive[15.4 µM]; Akt phos inh: inactive

What do the screens show for `COc1ccc(C(=O)NC2CC2)cc1OC1CCN(C(C)CSC)CC1` (stereo not given)?
KCNH2 3.1 block: -73.6; Glioma ERSR ind: inactive; hERG WT inh: inactive; gsp antag: inactive; gsp agonist: inactive; Akt phos inh: inactive

How did Cc1cc2cc(CN(Cc3cccs3)S(=O)(=O)c3ccc4c(c3)OCCO4)c(=O)[nH]c2cc1C do in these assays?
KCNH2 3.1 block: inactive; Glioma ERSR ind: inactive; hERG WT inh: inactive; gsp antag: inactive; gsp agonist: inactive; Akt phos inh: inactive

Results for CC(=O)Nc1ccc(S(=O)(=O)NC(C(=O)O)C(C)C)cc1 (stereo not given) ?
KCNH2 3.1 block: -72.0; Glioma ERSR ind: inactive; hERG WT inh: inactive; gsp antag: inactive; gsp agonist: inactive; Akt phos inh: inactive

How did CCOc1ccc2[nH]c(C)c(CN3CCN(C)CC3)c(=O)c2c1 do in these assays?
KCNH2 3.1 block: inactive; Glioma ERSR ind: inactive; hERG WT inh: inactive; gsp antag: inactive; gsp agonist: inactive

Results for COCCCn1c(=S)[nH]c2ncccc2c1=O ?
KCNH2 3.1 block: inactive; Glioma ERSR ind: inactive; hERG WT inh: inactive; gsp antag: inactive; gsp agonist: inactive; Akt phos inh: -122%

Results for Cc1cc(C)n(-c2cccc(C(=O)NCC3Cc4cccc(-c5cccnc5)c4O3)c2)n1 (stereo not given) ?
Glioma ERSR ind: inactive

Results for Cc1cc(OCC(C)C)ccc1/C(O)=C1/C(=O)C(=O)N(Cc2cccnc2)C1c1ccncc1 (stereo not given) ?
KCNH2 3.1 block: inactive; Glioma ERSR ind: inactive; hERG WT inh: inactive; gsp antag: inactive; gsp agonist: 5.6µM; Akt phos inh: inactive

What do the screens show for `Cc1cc(C(=O)CSc2nc(N)cc(=O)[nH]2)c(C)n1CC1CCCO1` (stereo not given)?
KCNH2 3.1 block: inactive; Glioma ERSR ind: inactive; hERG WT inh: inactive; gsp antag: inactive; gsp agonist: inactive; Akt phos inh: inactive

What do the screens show for `O=C(C1CCC1)N1CCN(c2ccnc3cc(Cl)ccc23)CC1`?
KCNH2 3.1 block: inactive; Glioma ERSR ind: inactive; hERG WT inh: inactive; gsp antag: inactive; gsp agonist: inactive; Akt phos inh: inactive

What do the screens show for `CCCCOc1ccc(/C(O)=C2/C(=O)C(=O)N(Cc3cccnc3)C2c2ccncc2)c(C)c1` (stereo not given)?
KCNH2 3.1 block: inactive; Glioma ERSR ind: inactive; hERG WT inh: inactive; gsp antag: inactive; gsp agonist: 11µM; Akt phos inh: inactive

What do the screens show for `O=C(CCN1CCCCC1)N/N=C/c1ccc(Br)cc1`?
KCNH2 3.1 block: -75; Glioma ERSR ind: inactive; hERG WT inh: inactive; gsp antag: inactive; gsp agonist: inactive; Akt phos inh: inactive

Results for Cc1ccc(NC(=O)NCC2CCN(Cc3cc(C)ccc3Cl)CC2)c(C)c1 ?
KCNH2 3.1 block: inactive; Glioma ERSR ind: inactive; hERG WT inh: -151; gsp antag: inactive; gsp agonist: inactive; Akt phos inh: inactive

How did Cc1ccnc2c(Cl)c(Cl)ccc12 do in these assays?
Glioma ERSR ind: inactive

Results for N#Cc1ccc(OCC(O)CN2CCN(c3ncc(C(F)(F)F)cc3Cl)CC2)cc1 (stereo not given) ?
KCNH2 3.1 block: -100.5; Glioma ERSR ind: inactive; hERG WT inh: inconclusive; gsp antag: inactive; gsp agonist: inactive; Akt phos inh: inactive

Results for CCOC(=O)NC(=O)CSc1nnc(C)s1 ?
KCNH2 3.1 block: -79; Glioma ERSR ind: inactive; hERG WT inh: inactive; gsp antag: inactive; gsp agonist: inactive; Akt phos inh: inactive

Results for Cc1ccc([C@H]2N[C@]3(CCCN(Cc4cccn4C)C3=O)[C@H]3C(=O)N(Cc4ccccc4)C(=O)[C@@H]23)cc1 ?
KCNH2 3.1 block: inactive; Glioma ERSR ind: inactive; hERG WT inh: -71.1; gsp agonist: inactive; Akt phos inh: inactive

How did COc1ccc(C[C@H]2CN3C(=NC[C@@H]3Cc3ccccc3)N2CCNC(=O)CCC2CCCCC2)cc1 do in these assays?
KCNH2 3.1 block: inconclusive; Glioma ERSR ind: inactive; hERG WT inh: -145; gsp antag: inactive; Akt phos inh: inactive

Results for CC[n+]1cccc(Br)c1 ?
Glioma ERSR ind: inactive

Results for CCOC(=O)C1(CCOc2ccccc2)CCN(Cc2ccc(F)c(OC)c2)CC1 ?
KCNH2 3.1 block: inconclusive; Glioma ERSR ind: inactive; hERG WT inh: inactive; gsp antag: inactive; gsp agonist: inactive; Akt phos inh: inactive

How did CCOc1ccc(/C(O)=C2/C(=O)C(=O)N(CCOCCO)C2c2cccnc2)cc1 (stereo not given) do in these assays?
KCNH2 3.1 block: inactive; Glioma ERSR ind: inactive; hERG WT inh: inactive; gsp antag: inactive; gsp agonist: 13µM; Akt phos inh: inactive

How did CCN(CC)C1CCN(C(=O)c2cnn(-c3nccc(-c4ccco4)n3)c2C(C)C)C1 (stereo not given) do in these assays?
Glioma ERSR ind: inactive

How did COc1cc(OC)cc(C(=O)Nc2ccc(S(=O)(=O)Nc3cnc4ccccc4n3)cc2)c1 do in these assays?
KCNH2 3.1 block: inactive; Glioma ERSR ind: inactive; hERG WT inh: inactive; gsp antag: inactive; gsp agonist: inactive[15.4 µM]; Akt phos inh: inactive

What do the screens show for `Cc1cc(NC(=O)CN2CCN(C/C=C/c3ccccc3)CC2)c([N+](=O)[O-])cc1C`?
KCNH2 3.1 block: -92; Glioma ERSR ind: inactive; hERG WT inh: inactive; gsp antag: inactive; gsp agonist: inconclusive; Akt phos inh: inactive

How did CC(=O)c1ccc(F)c(-c2cc(C)cc3c2OC(CNC(=O)c2cccnc2)C3)c1 (stereo not given) do in these assays?
Glioma ERSR ind: inactive

How did COc1cccc(-c2sc3ccccc3c2-c2ccc(OCCN3CCCC3)cc2)c1 do in these assays?
KCNH2 3.1 block: inactive; Glioma ERSR ind: inactive; hERG WT inh: inactive; gsp antag: inactive; Akt phos inh: inactive

Results for Cc1cc(N2C(=O)C(O)=C(C(=O)c3ccco3)C2c2ccc(Cl)cc2)no1 (stereo not given) ?
KCNH2 3.1 block: inactive; Glioma ERSR ind: inactive; hERG WT inh: inactive; gsp antag: inactive; gsp agonist: 11µM

High-throughput results from PubChem BioAssay.
